From the supplement of paper PMC11417369
In all, about 25,000 sequences were measured (“ln(normalized median fluorescence intensity)”: median about 6.7, highest 2% from about 10 on). This is one part of a sample in which the highest values are shown more often than they occur.

The sequences below were run on PfHDP1 homeodomain (GST-tagged) (assay: gcPBM binding intensity (ln(normalized median fluorescence intensity)); higher = stronger DNA binding).
Method in brief: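 An Agilent 4 × 180k array carrying primer-extended double-stranded 36-bp intergenic genomic probes and negative controls received GST-tagged P. falciparum DNA-binding domains expressed in E. coli, about 25 μg on average, for 1 h. The binding buffer contained 1× PBS, 1% milk, 0.2 mg/ml BSA, 0.5% salmon testes DNA and 0.03% Triton X-100. Binding intensity is the top Masliner-normalised natural-log median intensity across replicate spots of either probe orientation, read after Alexa488 anti-GST antibody staining and a 488 nm scan.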

| Sequence | gcPBM binding intensity (ln) |
| --- | --- |
| AGCTCTTGTCATTTTGCACACACACCCGTATAGGTT [CACACA_site3056] | 10.3 |
| TAATTACCATATGGTACACACATATATATATGTATA [CACACA_site3487] | 7.02 |
| CAGATAAGATTTTGTGGTACTATTTATTAAATTAGA [XGTACX_site2644] | 6.06 |
| AATAATACACAATTTTGTACGTATTTAAAATATATT [XGTACX_site45] | 6.74 |
| AAAAAAAAAAAAAAATGTACATATATATATTATAAA [XGTACX_site518] | 6.33 |
| AAAAAAATAGTCTTCTTGCACTTTTTAATTTATTTT | 6.7 |
| TATATATATATATATATATATATATATATAATATTA [XGTACX_negctrl_site558] | 9.37 |
| TATTTTTCCCTATGCACACACACCGTATATATAATA [CACACA_site4758] | 10.1 |
| TCCAAAATATCCTTCACACACGAACAGTTTCATTTA [CACACA_site5511] | 6.49 |
| ACATAAAATTGGAGCAAACACACAAGGTTGAAATTA [CACACA_site505] | 7.16 |
| GTATTTCTTTAATATACACACACCAAAACAAAAAAA [CACACA_site579] | 6.98 |
| TCTTTAACAAGTTAAACACACATACCTATATACATA [CACACA_site7237] | 6.47 |
| AAATGAATATTCATAGTGCAATATATAAATGAAAAT | 9.5 |
| CACATATACTTCTGTGCACACGAATATTTTTCTTCT [CACACA_site1408] | 11.2 |
| GTTCAATCGGGTGTTACTTCAAACAAGGAACAACAA [TGCATGCA_negctrl_site471] | 6.16 |
| AAAATTTAATATAATGCACACATAAAACAAAAACAA [CACACA_site8071] | 9.14 |
| TACTTTTTAGGAAAGTGTACAAGCATATAAGGAATA [XGTACX_site2834] | 6.83 |
| TTTATATTTTAAAAAATAATATTATGTATTTTTAAA [TGCATGCA_negctrl_site507] | 6.01 |
| TTACATACAATTGGTGTGCACATATATATATATATA | 10.3 |
| AATGGGGAAGGTTCTACACACAACGCAAATGCCTTA [CACACA_site2758] | 6.41 |

| Sequence | gcPBM binding intensity (ln) |
| --- | --- |
| TTCTTTGTAGTATATTAACACACAACTGTTTATAAT [CACACA_site9305] | 6.67 |
| TCATATAATATTTATATGCACACTTTTCTATATATA [CACACA_site4075] | 8.75 |
| TGTAGACTACATAGTAGTACATAATATATACATATA [XGTACX_site367] | 6.21 |
| AACATAAATTACTTTTTACACACTAATATAAAATAC [CACACA_site8297] | 6.54 |
| TTTGAATACTGAATGGTGCAAATTGTTCTCCCCATG | 10.5 |
| CAAATATATATGTTCACACATATAATTATTGTGAAA [CACACA_site4190] | 6.4 |
| TTTATATTTTATAAATTATTCATAAATATATTTGTA [TGCATGCA_negctrl_site175] | 6.34 |
| CAAAAAAAGAAAGCTACACACATTTATGTGCTATAT [CACACA_site2777] | 6.72 |
| TTAGTAAATACATTTGCACACATTATTTTTTAACAT [CACACA_site5448] | 10.7 |
| TGTAATATATGTATTGCACACCTATAACCATTATTT [CACACA_site8422] | 9.86 |
| TTAAAGCTGACATATACACACATACATAAATTCATA [CACACA_site5377] | 6.75 |
| TTTTTATTGTTGCTATATTTATAACAATTTATCATA [GTGCAC_negctrl_site75] | 6.6 |
| CATTATGTTGTAAATACACACATACATATACATACA [CACACA_site8143] | 6.76 |
| TCATTAATCAGGTATGCATGCATAACTATTAAAAAT [TGCATGCA_site90] | 6.46 |
| ATGAGTGCACAAATATATATATATATATATATATAT [CACACA_negctrl_site404] | 10.7 |
| TGCACAAAATTATGCACACACCTAAAATTAATTTTT [CACACA_site5596] | 10.8 |
| ATTTAAGATTTAATCACACACATATATATTATATAC [CACACA_site2907] | 6.55 |
| ATTTCGTAATTTATATCACACACATATATATATAAT [CACACA_site9021] | 6.84 |
| AACTATATCATTTATTTTATTTTTTAAATACATTTA [CACACA_negctrl_site183] | 6.19 |
| TTTAAAAAATTATATTCACACACATACACATATATA [CACACA_site8076] | 6.95 |

| Sequence | gcPBM binding intensity (ln) |
| --- | --- |
| TAAGGGATATGTATATGTACATACAAATATATATAA [XGTACX_site2892] | 6.63 |
| ATGTAGAAGTAATGCACACATATGTATTTATATATA [CACACA_site5391] | 10.9 |
| TATTGCACAAAATAATTTTATTATACTTTATGTTAG [TGCATGCA_negctrl_site574] | 10.8 |
| TAAAAATATATACATACATGCATACATATATATGTA [TGCATGCA_site774] | 6.47 |
| TTTTCATATTATAGTGCACACAAAAATATATATATG [CACACA_site8929] | 10.3 |
| TTTTGTTATTTTTGTATGCACTACATATTATTATAT | 8.89 |
| GTAGGCATTAAAAAATGTACAAAATATTATGAATTG [XGTACX_site1615] | 6.32 |
| GTAATATCAATATAAAGTACACACTATAGTATGTAT [XGTACX_site4714] | 6.4 |
| TTTCATTTGTCGTTATGTACTTATTAAATATTATTA [XGTACX_site7709] | 6.92 |
| TTATAATTTTAATGTGCACACAATTAAAATATTATA [CACACA_site5172] | 10.2 |
| TTTTTTATTTATTGTTATACATCTTACTACTTATAA [GTGCAC_negctrl_site381] | 6.63 |
| TAGAAATATATAAATTGTACATGTTTGTATAATATA [XGTACX_site2097] | 6.44 |
| AAAAATATTAAAAGGCGTACAATACCTGTATGCAAC [XGTACX_site6069] | 6.12 |
| CGTAATAAAAACAAATGTACATGACCTGGACAGGTT [XGTACX_site6560] | 6.4 |
| ATGATATGCAATTTAGTGCATAACAAAATTGGTATA | 10.5 |
| ACATAAAATAAATATACACACATATGTATATATTAT [CACACA_site3041] | 6.59 |
| AAAAAAAAAATGAGCACACATAAATAAAAACAAACA [CACACA_site1573] | 7.39 |
| TATAAATTATAAATTGCACACATATTTTTATATTTA [CACACA_site8974] | 10.1 |
| TAGCTTATAAGATATGCACACACAACACTTACAAAA [CACACA_site8174] | 9.5 |
